Compounds with a hit are over-represented: about 17% of the library has one in this group of screens.
TDP1 cell noCPT: qHTS for Inhibitors of human tyrosyl-DNA phosphodiesterase 1 (TDP1): qHTS in cells in absence of CPT; DT40 Tdp1-/- hTDP1 cells, no CPT, ATP luminescence, 48 h; Potency, µM (highest dose often 46.2 µM), most hits filed as inhibitors; actives 15% (n = 420,000); also: nearly all actives have a fitted effect of over 55% in size
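Growth kinetics read by CellTiter-Glo luminescence after ≥48 hr at 37 °C. Cells: DT40 Tdp1-/- stably carrying human TDP1, 400 per well, compound exposure in the absence of CPT (DMSO vehicle).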
ClpP mod: qHTS Assay for Activators of ClpP. Potency, µM (titrated, usually from 57.5 µM). AID 651965, 2013. actives 1.9% (n = 340,000). ATP-dependent Clp protease proteolytic subunit (Bacillus subtilis (strain 168)), P80244. purified B. subtilis ClpP, FRET peptide cleavage, 20 min; active = well fitted falling curve with a large enough effect; inconclusive = small, poorly fitted or top-dose-only effect; inactive = no such curve, though single readings can be large or run the other way; also: the source files actives as falling curves though it sought activators and does not explain the sign; nearly all actives have a fitted effect of over 65% in size
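ClpP 10 microg/mL final, pH 8 Tris/KCl buffer with BSA, glycerol, Tween-20; compound pinned in; FRET-FV substrate; RT 20 min; Ex320/Em430; ΔFRET vs ADEP 5.8 microM, DMSO, no enzyme.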
TDP1 inh: inhibitors of human tyrosyl-DNA phosphodiesterase TDP1; Q9NUW8; recombinant TDP1, AlphaScreen DNA substrate cleavage; Potency, µM (series often up to 130 µM), hits mostly inhibitors; actives 0.28% (n = 350,000); AID 485290; also: nearly all actives have a fitted effect of over 40% in size
Target sequence (Q9NUW8 whole entry, looked up): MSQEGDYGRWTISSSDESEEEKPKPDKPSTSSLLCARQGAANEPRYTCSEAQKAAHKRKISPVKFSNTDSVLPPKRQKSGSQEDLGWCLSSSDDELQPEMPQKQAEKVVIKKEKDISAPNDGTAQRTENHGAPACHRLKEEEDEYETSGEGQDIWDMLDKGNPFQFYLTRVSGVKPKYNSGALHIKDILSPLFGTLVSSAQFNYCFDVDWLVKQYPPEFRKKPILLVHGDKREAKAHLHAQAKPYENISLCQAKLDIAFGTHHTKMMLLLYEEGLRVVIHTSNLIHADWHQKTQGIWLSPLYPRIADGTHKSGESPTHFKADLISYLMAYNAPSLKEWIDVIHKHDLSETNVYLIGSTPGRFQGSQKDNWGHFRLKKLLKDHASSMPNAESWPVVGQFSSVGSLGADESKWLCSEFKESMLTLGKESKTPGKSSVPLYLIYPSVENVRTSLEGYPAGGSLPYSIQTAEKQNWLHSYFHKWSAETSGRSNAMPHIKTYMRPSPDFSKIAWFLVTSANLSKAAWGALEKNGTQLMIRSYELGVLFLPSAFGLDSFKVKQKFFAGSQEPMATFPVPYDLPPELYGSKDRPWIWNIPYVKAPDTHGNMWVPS
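Steps: enzyme plus compound, 15 min RT; add biotin/phosphotyrosine-FITC oligonucleotide (15 nM final), react 5 min; add donor/acceptor beads (10 ug/ml final), 10 min; read AlphaScreen. Tdp1 at 1 nM final.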
TDP1 cell CPT: growth inhibition of DT40 Tdp1-/-;hTDP1 cells with camptothecin (screen for TDP1 inhibitors); chicken DT40 Tdp1-/-;hTDP1 cells + 20 nM CPT, ATP luminescence, 48 h; actives 12% (n = 420,000); Potency, µM (doses to about 46.2 µM), most hits filed as inhibitors; AID 686979; also: nearly all actives have a fitted effect of over 55% in size
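Cell growth measured by CellTiter-Glo luminescence after a minimum 48 h, 37 C compound exposure with 20 nM CPT in Tdp1-knockout DT40 cells stably expressing hTDP1, seeded 400/well; qHTS titration format.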
Large screens that a line does not name were inactive. Unless noted, calls follow the shape of the dose curve; as a rule, active = well fitted curve in the direction sought with a large enough effect; inconclusive = small, poorly fitted or top-dose-only effect, or another doubt; inactive = no such curve, though single readings can be large; an effect the other way counts as inactive or inconclusive.

O=C(CN1CCN(c2nc(-c3ccccc3)cs2)CC1)NNC(=O)c1ccc(Br)cc1	TDP1 cell CPT inconclusive
Cc1ccc(C)c(N2CCN(C(=O)c3ccc(Nc4nc5ccccc5n5nnnc45)cc3)CC2)c1	none
Clc1ccc(/C=N/Nc2ncnc3ccccc23)cc1Cl	TDP1 cell noCPT 21µM, ClpP mod 28µM, TDP1 cell CPT 21µM
CCc1cccc(C)c1NC(=O)c1cnn(-c2ccc(OC)cc2)c1C1CCN(C(=O)OC(C)(C)C)CC1	TDP1 cell noCPT 18.4µM, TDP1 cell CPT 18.4µM
CCCCOc1ccccc1C(=O)N(Cc1sccc1C)C1CCS(=O)(=O)C1 (stereo not given)	TDP1 cell noCPT 21µM, TDP1 cell CPT inconclusive
CC1(C(=O)Nc2ccc(Cl)c(C(F)(F)F)c2)Cc2c(-c3ccccc3)ccnc2O1 (stereo not given)	TDP1 cell noCPT inconclusive, TDP1 cell CPT inconclusive (no result: TDP1 inh)
COc1ccc(-n2cc(-c3ccccc3)c3c(=O)[nH]cnc32)cc1	none
COc1ccc(-c2ccc(CN3C(CC(C)C)C(=O)N(Cc4cn(CCC5OCCO5)nn4)CCS3(=O)=O)cc2)cc1OC (stereo not given)	TDP1 cell noCPT 16µM, TDP1 cell CPT 21µM (no result: TDP1 inh)
O=C(COC(=O)CSc1cccc2cccc(Cl)c12)Nc1ncc(C(F)(F)F)cc1Cl	none
O=C(Nc1ccc(OC(F)F)cc1)Nc1cccc(C(F)(F)F)c1	TDP1 cell noCPT 4.6µM, TDP1 cell CPT 3.7µM
Cc1sc2nc(-c3ccccn3)[nH]c(=O)c2c1-c1ccccc1	TDP1 cell noCPT 10µM, TDP1 cell CPT 9.2µM
Cc1cccc(C(=O)N=c2c(C#N)cc3c(=O)n4cccc(C)c4nc3n2Cc2ccco2)c1	TDP1 cell noCPT inconclusive, TDP1 inh 15.8µM, TDP1 cell CPT 20.6µM
CCc1nc(Nc2cccc(OC)c2)c2oc3ccccc3c2n1	TDP1 cell noCPT inconclusive, TDP1 cell CPT inconclusive (no result: TDP1 inh)
O=C(c1ccccc1)N1N=C(c2ccccc2)CC1c1ccccc1[N+](=O)[O-] (stereo not given)	TDP1 cell noCPT inconclusive, ClpP mod 25µM
O=[N+]([O-])c1cc([N+](=O)[O-])c2nonc2c1Nc1ccc(O)cc1	TDP1 cell noCPT 21µM, TDP1 cell CPT inconclusive
O=[N+]([O-])c1cccc(/C=N/NC2CCS(=O)(=O)C2)c1 (stereo not given)	none (no result: ClpP mod)
COc1ccc(-c2nnc(-c3cccnc3)o2)cc1OC	TDP1 cell noCPT inconclusive, TDP1 cell CPT 12µM
COC(=O)c1ccc(Cl)cc1NC(=O)N1CCCn2nc(C)cc21	none
O=C(CSc1nc(Nc2ccccc2)nc(N2CCOCC2)n1)N1CCc2ccccc21	TDP1 cell noCPT 18.4µM, TDP1 cell CPT inconclusive
CC(/C=C/c1ccccc1)=N\Nc1nc(C)cc(C)n1	TDP1 cell noCPT 5.2µM, TDP1 cell CPT 4.6µM
Cc1ccc(CNS(=O)(=O)c2c(C)[nH]c(C)c2C(=O)N2CCCC2)cc1	none
Cc1cc(C(=O)OCC(=O)NCc2ccc(Cl)cc2Cl)c(C)o1	none
Cn1c(S(=O)(=O)c2ccc([N+](=O)[O-])cc2)nc(Br)c1Br	TDP1 cell noCPT inconclusive, TDP1 cell CPT 21µM (no result: ClpP mod)
CCC(=O)Nc1nc2cc(OC)ccc2s1	TDP1 cell noCPT 18µM, TDP1 cell CPT inconclusive
CCCNc1nc2c(c(=O)n(C)c(=O)n2C)n1CCc1ccccc1	TDP1 cell noCPT 7.1µM, TDP1 cell CPT 5µM
CC(C)(C)OC(=O)CC(=O)NNC(=O)c1cc2ccccc2[nH]1	none (no result: TDP1 cell noCPT, ClpP mod, TDP1 cell CPT)
CN(C)S(=O)(=O)c1ccc(S(=O)(=O)NCc2ccc3c(c2)OCO3)cc1	none (no result: TDP1 inh)
COc1ccc(NC(=S)N(CCN(C)C)C(C)c2ccco2)cc1Cl (stereo not given)	TDP1 cell noCPT 16.4µM
O=C(Cn1c(=O)oc2ccccc21)Nc1ccc(Cl)cc1	none (no result: TDP1 inh)
COc1ccc(OCC(=O)N2c3ccc(C)cc3C3CN(C)CCC32)cc1 (stereo not given)	none (no result: ClpP mod)
Brc1ccc(-n2cc(-c3ccccc3)c3c(NN4CCOCC4)ncnc32)cc1	TDP1 cell noCPT inconclusive, TDP1 cell CPT 18.4µM
Cc1ccc(C2C=C(c3ccc4c(c3)OCO4)Nc3ncnn32)cc1 (stereo not given)	TDP1 cell noCPT inconclusive
COc1cc(C(=O)Nc2nc(OC)c(-c3ccccc3)c(OC)n2)cc(OC)c1OC	TDP1 cell noCPT 18.4µM, TDP1 cell CPT inconclusive
O=C(O)c1ccc(Sc2nnc(-c3cccc(Br)c3)o2)c([N+](=O)[O-])c1	none
CCOC(=O)C(CC)n1nc(C)n2c(cc3sccc32)c1=O (stereo not given)	TDP1 cell noCPT 11.6µM, TDP1 cell CPT 11.6µM

Bioassay records as filed in PubChem BioAssay.
